Laboratory results from PubChem BioAssay AID651834 (Broad Institute, 2012).
Calls of active or inactive are those of the source. The rule behind the calls is not given here.

What follows are molecules tested against Kelch-like ECH-associated protein 1 (Homo sapiens) (UniProt Q14145) (assay: Keap1-Nrf2 peptide binding inhibitors, dose response, biochemical, fluorescence polarization, dry powder, set 4 (AID 651834)). Conditions: plate reader; series mostly up to 100 µM.
Kelch-like ECH-associated protein 1 (Homo sapiens), sequence (Q14145 whole entry, looked up): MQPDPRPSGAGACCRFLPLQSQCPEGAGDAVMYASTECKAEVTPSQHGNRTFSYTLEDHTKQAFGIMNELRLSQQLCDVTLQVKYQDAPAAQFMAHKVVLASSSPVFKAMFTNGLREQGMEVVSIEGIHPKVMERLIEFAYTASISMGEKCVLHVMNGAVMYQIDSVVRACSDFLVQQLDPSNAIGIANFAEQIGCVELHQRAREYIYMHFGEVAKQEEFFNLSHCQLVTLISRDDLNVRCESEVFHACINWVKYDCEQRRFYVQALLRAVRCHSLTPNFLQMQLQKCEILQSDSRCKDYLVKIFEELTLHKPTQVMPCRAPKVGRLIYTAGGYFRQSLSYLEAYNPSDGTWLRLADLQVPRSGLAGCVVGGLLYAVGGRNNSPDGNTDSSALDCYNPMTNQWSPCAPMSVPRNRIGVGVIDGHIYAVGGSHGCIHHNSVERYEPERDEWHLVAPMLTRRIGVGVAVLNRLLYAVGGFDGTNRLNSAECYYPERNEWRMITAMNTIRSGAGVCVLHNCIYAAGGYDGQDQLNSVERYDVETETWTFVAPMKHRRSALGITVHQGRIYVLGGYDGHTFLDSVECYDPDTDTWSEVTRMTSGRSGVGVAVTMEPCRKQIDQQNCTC

outcome, inactive:
COc1cc(OC)cc(C(=O)N2CCc3ccccc3C2CN2C(=O)c3ccccc3C2=O)c1 (stereo not given)
O=C(CN1CCc2ccccc2C1CN1C(=O)c2ccccc2C1=O)c1c[nH]c2ccccc12 (stereo not given)
CC(=O)N1CCc2ccccc2C1CN1C(=O)c2ccccc2C1=O (stereo not given)
COc1cc(/C=C/C(=O)N2CCC=CC2=O)cc(OC)c1OC
CS(=O)(=O)N1CCc2ccccc2C1CN1C(=O)c2ccccc2C1=O (stereo not given)
O=C1c2ccccc2C(=O)N1CC1c2ccccc2CCN1C(=O)N1CCOCC1 (stereo not given)
O=C1c2ccccc2C(=O)N1CC1c2ccccc2CCN1C(=O)COc1ccc(Cl)cc1Cl (stereo not given)
CCN(CC)C(=O)N1CCc2ccccc2C1CN1C(=O)c2ccccc2C1=O (stereo not given)
O=C1c2ccccc2C(=O)N1CC1c2ccccc2CCN1C(=O)c1cccc(C(F)(F)F)c1 (stereo not given)
O=C1c2ccccc2C(=O)N1CC1c2ccccc2CCN1S(=O)(=O)c1cccc2cccnc12 (stereo not given)
